Source: PubChem BioAssay (NCATS)
Records with an inconclusive call do not appear. The source made the active and inactive calls. Unless noted, calls come from the whole dose curve; as a rule, active = well fitted curve in the direction sought with a large enough effect; inconclusive = small, poorly fitted or top-dose-only effect, or another doubt; inactive = no such curve, though single readings can be large; an effect the other way counts as inactive or inconclusive.

Tests used:
[1] = target: Arylsulfatase A (Homo sapiens) (UniProt P15289); test: qHTS screen for enhancers of Arylsulfatase A (ASA1): LOPAC Validation Assay (AID 720538)
Procedure, shortened: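 MLD patient fibroblasts (SV40, ASA-I179S), 1536-well; adhere 6 hrs; cpd 48h, 37 degree C, 5% CO2; pNCS 0.5mM final in lysis buffer, 14h RT; stop 1N NaOH final; fluor. Ex525/Em598.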

[2] = qHTS for compounds that reverse cellular toxicity of Amyloid beta (A-beta) peptide in yeast: LOPAC Validation Assay (AID 720559)
Procedure, shortened: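 Medium dispensed, compounds pinned, A-beta yeast suspension added; plates held at 30 C for 48 hr; absorbance measured at 600 nm to gauge growth; values scaled between DMSO and FeCl3/clioquinol (equimolar) controls.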

[3] = qHTS for Activators of Parkin Expression: LOPAC Validation Assay (NLuc Reporter) (AID 720572)
Procedure, shortened: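 Parkin promoter-driven FLuc/NLuc neuronal reporter cells; 24 h plating, 7-pt dose response, 24 h at 37 C/5% CO2; FLuc then NanoLuc reagent, 10 min each, luminescence; DMSO/positive control normalized.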

[4] = qHTS for Activators of Parkin Expression: LOPAC Validation Assay (FLuc Reporter) (AID 720573)
Procedure, shortened: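 Cells seeded, 24 h; compounds pinned, 7-pt dose response; 24 h at 37 C/5% CO2; volume reduced; FLuc reagent 10 min RT; luminescence read. Normalization: DMSO = 0, positive control = 100%.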

[5] = qHTS assay for small molecule agonists of the antioxidant response element (ARE) signaling pathway measured by Nrf2-dependant transcriptional activity (AID 720636; active = well fitted curve in the direction sought with a large enough effect in the repeat runs; an effect the other way counts as inactive or inconclusive)
Procedure, shortened: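 Quantitative HTS format in HepG2 cells stably expressing an ARE-luciferase reporter; 16 hr compound treatment at 37 C, luciferase signal detected with ONE-Glo.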

Measured: Potency

Chain of Arylsulfatase A (Homo sapiens) (P15289 whole entry, looked up): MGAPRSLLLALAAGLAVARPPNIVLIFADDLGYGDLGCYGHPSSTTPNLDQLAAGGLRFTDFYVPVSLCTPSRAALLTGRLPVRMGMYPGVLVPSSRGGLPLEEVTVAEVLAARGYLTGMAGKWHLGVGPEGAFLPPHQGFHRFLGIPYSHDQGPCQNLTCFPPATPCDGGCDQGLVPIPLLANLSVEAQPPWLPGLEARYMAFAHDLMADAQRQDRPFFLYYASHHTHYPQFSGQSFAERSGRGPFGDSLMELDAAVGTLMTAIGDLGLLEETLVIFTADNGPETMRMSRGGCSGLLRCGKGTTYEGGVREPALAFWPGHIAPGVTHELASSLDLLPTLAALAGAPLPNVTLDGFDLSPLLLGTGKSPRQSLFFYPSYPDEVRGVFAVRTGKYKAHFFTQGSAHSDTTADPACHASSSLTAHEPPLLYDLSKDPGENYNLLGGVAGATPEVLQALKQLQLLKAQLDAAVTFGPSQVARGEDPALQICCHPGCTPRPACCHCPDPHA

CC(C)(C)[C@]1(O)CCN2C[C@H]3c4ccccc4CCc4cccc(c43)[C@@H]2C1
inactive: [1] | [2] | [3] | [4]

CN1CCN(C2Cc3ccccc3Sc3ccc(Cl)cc32)CC1 (stereo unspecified)
inactive: [1] | [2] | [3] | [4]

COC(=O)C1=C(C)NC(C)=C(C(=O)OC)C1c1ccccc1[N+](=O)[O-]
inactive: [1] | [2]

CC(C(O)c1ccc(O)cc1)N1CCC(Cc2ccccc2)CC1 (stereo unspecified)
inactive: [1] | [2] | [3] | [4]

CC1=C(CC(=O)O)c2cc(F)ccc2/C1=C\c1ccc(S(C)(=O)=O)cc1
inactive: [1] | [2] | [3] | [4]

COc1ccc(Cl)cc1C(=O)NCCc1ccc(S(=O)(=O)NC(=O)NC2CCCCC2)cc1
inactive: [1] | [2] | [4] | [5]

Cc1cc(N)c2ccccc2[n+]1CCCCCCCCCC[n+]1c(C)cc(N)c2ccccc21
inactive: [1] | [2] | [3] | [4]

CC[C@H]1CN2CCc3cc(OC)c(OC)cc3[C@@H]2C[C@@H]1C[C@H]1NCCc2cc(OC)c(OC)cc21
inactive: [1] | [2] | [3]

CN(C)CCCN1c2ccccc2CCc2ccccc21
inactive: [1] | [2] | [3] | [4] | [5]

CC(C)NC[C@H](O)c1ccc(O)c(O)c1
inactive: [1] | [2] | [3] | [4]

CCN(CC)CCNC(=O)c1cc(Cl)c(N)cc1OC
inactive: [1] | [2] | [3] | [4]

CSc1ccc2c(c1)C(N1CCN(C)CC1)Cc1ccccc1S2 (stereo unspecified)
inactive: [1] | [2] | [3] | [4]
